Data on eight compounds can be found in PubChem BioAssay (NCI).

Compounds without any hit were thinned out: in the full panel of roughly 83,000, 20% have a hit.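 Activity criterion: percent growth below 10, measured after cells in 96-well plates were exposed to a single compound concentration for 48 hours.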 Values without a mark were called inactive. Activity calls are given as the source filed them.

Holding throughout (assay): NCI-60 one-dose screen, 48 h (100 = growth as untreated, 0 = no growth, -100 = all killed)
The test system of test [1] is NCI-H23 lung. Particulars: 10 µM unless noted.
In test [2] the test system is NCI-H226 lung. The note with it: 10 µM unless noted.
The subject of test [3] is NCI-H322M lung. The note with it: 10 µM unless noted.
For test [4], the system named is NCI-H460 lung. Particulars: 10 µM unless noted.
Test [5] relates to HOP-92 NSCLC. The note with it: 10 µM.
In test [6] the test system is NCI-H522 lung. The note with it: 10 µM.
Test [7] concerns A549/ATCC NSCLC. The note with it: 10 µM unless noted.
Test [8] deals with 786-0 renal. The note with it: 10 µM unless noted.
The subject of test [9] is COLO 205 colon. The note with it: 10 µM unless noted.
In test [10] the test system is DU-145 prostate. Particulars: 10 µM unless noted.
Test [11] concerns K-562 leukemia. The note with it: 10 µM unless noted.
Test [12] relates to MALME-3M melanoma. Particulars: 10 µM unless noted.
In test [13] the test system is MDA-MB-231 breast. Particulars: 10 µM unless noted.
Test [14] has as its system RXF 393 renal. Particulars: 10 µM unless noted.
Test [15] deals with SF-268 CNS. The note with it: 10 µM unless noted.
Test [16] concerns SF-295 CNS. The note with it: 10 µM unless noted.
For test [17], the system named is SF-539 CNS. Particulars: 10 µM unless noted.
For test [18], the system named is UACC-257 melanoma. Particulars: 10 µM unless noted.
The test system of test [19] is M14 melanoma. Particulars: 10 µM unless noted.

Consider `CCCC(=O)NNc1[nH]c(-c2ccc(OC)cc2)cc1C(=O)OCC`, for which the growth in test [1] is 95.4%; in test [2], 104%; in [3], 35.2%; in test [4], 120%; in [5], 72.9%; in [6] it was 91.1%. The growth in [7] was 110%; in [8], 96.6%; in [9], 1.42% (active); in test [10], 104%; in test [11], 49.1%; in test [12] it was 52%. Moreover, the growth in test [13] is 87.4%; in [14], 107%; in test [15], 118%; in [16] it was 93.7%; in [17] it was 92.7%; in test [18], 105%.

Regarding `O=C(Nn1cnc2ccccc21)N1CCCC1`, the growth in test [1] is 111%; in test [2], 105%; in test [3], 86.7%; in test [4], 117%; in [5], 74.1%; in test [6], 104%. For the same compound, the growth in test [7] is 109%; in [8], 80.3%; in [9], 117%; in test [10], 102%; in test [11], 94%; in test [12] it was 92.2%. For the same compound, the growth in test [13] is 94.2%; in test [14], 109%; in test [15], 117%; in [16] it was 98.7%; in test [17], 91.8%; in test [18], 101%.

For `Nc1cc(N)c2nc(-c3ccccc3)c(NCCc3ccc(Cl)c(Cl)c3)nc2c1`, the growth in test [1] was -63.9% (active); in test [2], -76.2% (active); in test [3], -91.7% (active); in test [4], -10.9% (active); in test [5], -78.5% (active); in test [6], -72.1% (active). Besides, the growth is -62.8% (active) in test [7]; -97.9% (active) in test [8]; -62.4% (active) in test [9]; -98.6% (active) in test [10]; -16.9% (active) in [11]; -93.3% (active) in test [12]. Further, the growth in [13] was -71.1% (active); in test [14], -94.3% (active); in [15] it was 0.859% (active); in [16], -74.2% (active); in test [17], -96.7% (active); in [18] it was 5.16% (active).

As to `Oc1ccc(CN(Cc2ccc(C(F)(F)F)cc2)Cc2ccc(O)c3ncccc23)c2cccnc12`, the growth is 17.4% in [1]; 18.3% in test [2]; 31.5% in test [3]; 1.74% (active) in test [4]; -3.41% (active) in test [5]; 3.25% (active) in test [6]. The growth in [7] was 1.19% (active); in [8], 11.4%; in [9], 19.6%; in [10], 24.1%; in [11] it was 8.17% (active); in test [12] it was 23.7%. In addition, the growth was 48.4% in test [13]; 11.2% in test [14]; 25.6% in test [15]; 6.95% (active) in [16]; 15.2% in test [17]; -27.7% (active) in test [18]. The growth in test [19] was 3.46% (active).

For the compound `O=C(NCCNCCO)c1cc([N+](=O)[O-])cc([N+](=O)[O-])c1O`, the growth is 103% in [1]; 97.7% in [2]; 103% in test [3]; 104% in test [4]; 93.9% in [5]; 91.9% in test [6]. Further, the growth in test [7] was 100%; in test [8], 104%; in test [9], 110%; in test [10] it was 99.3%; in [11], 102%; in test [12] it was 107%. Moreover, the growth was 109% in test [13]; 109% in [14]; 102% in [15]; 101% in test [16]; 106% in test [17]; 103% in test [18]. Further, the growth in test [19] is 102%.

In the case of `Cc1ccc(C(C)C)c(OCc2ccc(C(=O)N/N=C/c3cccc(O)c3O)cc2)c1`, the growth in test [1] was 25.9%; in [2], 68.1%; in [3], 43.1%; in test [4], 12.5%; in test [5], 37.9%; in test [6], 47.4%. The growth is 52.9% in test [7]; 16% in test [8]; 16.3% in [9]; 33.6% in test [10]; 4.92% (active) in test [11]; 29.6% in test [12]. For the same compound, the growth in test [13] was 41.1%; in test [14], 48.3%; in test [15], 25.6%; in test [16] it was 36.1%; in test [17], 26%; in [18], 58.8%. The growth in test [19] was 18.1%.

Take `COCC(=O)NNc1[nH]c(-c2ccc(OC)cc2)cc1C#N`: the growth in [1] is 100%; in test [2] it was 106%; in test [3], 33.4%; in test [4], 117%; in test [5] it was 95.4%; in [6], 104%. Besides, the growth is 112% in [7]; 95.3% in test [8]; 115% in test [9]; 111% in test [10]; 96.9% in test [11]; 112% in test [12]. Moreover, the growth in test [13] was 102%; in test [14], 114%; in test [15] it was 119%; in test [16], 96%; in [17] it was 96.2%; in test [18], 109%.

`O=C(O)CC1Cc2ccccc2C1C(=O)O` (stereo not drawn): the growth is 93.5% in test [1]; 102% in test [2]; 113% in test [3]; 106% in [4]; 108% in [5]; 95.9% in [6]. In addition, the growth in test [7] was 103%; in [8], 105%; in test [9], 114%; in test [10], 106%; in test [11], 91.5%; in test [12] it was 103%. The growth was 105% in test [13]; 105% in test [14]; 100% in test [15]; 100% in [16]; 99.1% in test [17]; 107% in test [18]. In [19], the growth is 95.9%.
